Where “and” joins values, the source holds several entries; their conditions need not be identical. Equal values may be shown once. Records with an inconclusive call do not appear. Calls of active or inactive are those of the source.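 Rule for the calls, unless noted: active = compounds whose cell count with miR-34 switched on is under 0.7 times the count with it off; inactive = the rest.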
What was measured:
[1] = circadian clock period modulators, cell-based, LOPAC library, luminescence reporter (AID 2774; call rule not given here;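 note: values are relative to mean of DMSO wells on each plate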); conditions: circadian reporter cells, at 7 µM, actives lie on both sides
[2] = system: Hepatitis C virus NS3 helicase; assay: HCV NS3 helicase inhibitors, primary screen, biochemical, fluorescence polarization, LOPAC1280 library (AID 687035; in the data active = inhibition above about 37%); conditions: Purified HCV NS3 helicase, Cy5-dT15 ssDNA binding fluorescence polarization; stronger effect = higher value; concentration not given here
[3] = Cy5 fluorescence quenching or enhancement artefacts, artefact control for HCV NS3 helicase inhibitor project, biochemical, LOPAC1280 (AID 687037; call rule not given here); conditions: Cy5-DNA-NS3h complex fluorescence interference counterscreen
[4] = sensitizers of A549 cells to miR-34 induction, primary screen, imaging, A549 dox-inducible miR-34, nuclei and caspase counts (AID 1347080); conditions: A549 miR-34 inducible, Hoechst nuclei count, 48 h
[5] = viability rescue of complex I mutant cybrids, primary screen, cell-based, galactose medium, ATP luminescence (AID 1645843;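 active = z-score of at least 1.8 in each of two replicates, scored against plate mean and spread of sample wells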;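 note: positive z means more ATP and so rescue of galactose-driven cybrid death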); conditions: complex I mutant cybrid cells, 72 h, stronger effect = higher value
[6] = biological target: ATP-dependent translocase ABCB1 (Homo sapiens) (UniProt P08183); assay: MDR1 (ABCB1) efflux transporter inhibition, cell-based (AID 377; in the data active = fluorescence slope change above about 50%); conditions: MDR1-expressing cells, fluorescent substrate accumulation slope; stronger effect = higher value; concentration not given here
Sequence of ATP-dependent translocase ABCB1 (Homo sapiens) (P08183 whole entry, looked up): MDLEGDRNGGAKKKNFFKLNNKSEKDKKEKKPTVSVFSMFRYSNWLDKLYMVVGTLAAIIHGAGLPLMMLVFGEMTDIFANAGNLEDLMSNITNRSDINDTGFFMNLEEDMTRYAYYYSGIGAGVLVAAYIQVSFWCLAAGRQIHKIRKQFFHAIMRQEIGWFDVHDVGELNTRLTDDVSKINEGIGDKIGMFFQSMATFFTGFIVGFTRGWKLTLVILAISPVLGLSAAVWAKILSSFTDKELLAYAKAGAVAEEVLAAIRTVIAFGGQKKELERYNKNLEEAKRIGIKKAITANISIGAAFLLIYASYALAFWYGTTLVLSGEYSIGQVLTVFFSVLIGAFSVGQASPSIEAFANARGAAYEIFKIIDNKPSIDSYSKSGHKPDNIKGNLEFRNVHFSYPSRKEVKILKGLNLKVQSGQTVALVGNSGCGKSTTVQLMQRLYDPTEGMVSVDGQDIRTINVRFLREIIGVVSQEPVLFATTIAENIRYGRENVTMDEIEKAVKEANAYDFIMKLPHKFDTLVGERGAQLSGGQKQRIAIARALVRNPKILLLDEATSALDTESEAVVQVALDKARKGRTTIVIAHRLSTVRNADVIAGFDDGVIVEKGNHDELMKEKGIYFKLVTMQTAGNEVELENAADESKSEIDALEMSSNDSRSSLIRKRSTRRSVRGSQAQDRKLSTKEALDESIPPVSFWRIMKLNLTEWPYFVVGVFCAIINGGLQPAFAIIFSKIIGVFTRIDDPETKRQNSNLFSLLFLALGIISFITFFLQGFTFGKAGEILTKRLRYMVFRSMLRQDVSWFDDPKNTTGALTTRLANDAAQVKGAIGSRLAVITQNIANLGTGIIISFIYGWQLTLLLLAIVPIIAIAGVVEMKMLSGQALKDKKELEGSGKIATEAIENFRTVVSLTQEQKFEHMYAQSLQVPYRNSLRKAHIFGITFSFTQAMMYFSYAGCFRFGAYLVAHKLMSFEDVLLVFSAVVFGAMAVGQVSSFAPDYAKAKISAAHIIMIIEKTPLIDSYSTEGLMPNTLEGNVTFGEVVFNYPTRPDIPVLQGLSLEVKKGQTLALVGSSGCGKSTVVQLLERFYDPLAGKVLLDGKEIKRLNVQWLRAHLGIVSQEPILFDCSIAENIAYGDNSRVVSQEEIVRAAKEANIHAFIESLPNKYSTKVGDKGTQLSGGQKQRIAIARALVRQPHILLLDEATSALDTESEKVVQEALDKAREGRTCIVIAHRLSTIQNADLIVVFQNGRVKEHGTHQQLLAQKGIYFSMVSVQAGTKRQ

[7] = hESC survival regulators, cell-based (AID 493140; call rule not given here;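 note: cells exposed to compounds for four days before counting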); conditions: human embryonic stem cell survival screen; stronger effect = higher value
[8] = liver-stage malaria parasite growth inhibition, primary screen, cell-based, HepG2, luciferase luminescence, HepG2 viability (AID 624349; in the data active = parasite load remaining mostly below about 12%, no sharp cut-off; inactive = mostly above about 10%;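 note: 100% = mean of DMSO negative control wells on the same plate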); conditions: P. berghei liver stage in HepG2, luciferase luminescence, concentration not given here; parasite load remaining: stronger effect = lower value; viability: measured here: HepG2 viability without parasites
[9] = measured here: relative caspase fold change +Dox/-Dox
[10] = measured here: total cells with miR-34 induction, stronger effect = lower value
[11] = measured here: total cells without miR-34 induction
[12] = stronger effect = lower value, cell number ratio, induced over uninduced

SMILES: NC(CCCCCP(=O)(O)O)C(=O)O (stereo not given)
- period change [1]: -0.03 h (inactive)
- inhibition [2]: -1% (inactive)
- fluorescence ratio (interference) [3]: 1 (inactive)
- fold change ([4]; stronger effect = lower value): 1.02 (inactive)
- fold change [4, 9]: 2.45
- cell count [4, 10]: 10400
- cell count [4, 11]: 10200
- z-score [5]: 0.42 (inactive)

SMILES: C[C@]12CCC3C(CCC4=CC(=O)CC[C@@]43C)C1CCC2O (stereo not given in full)
- fold change ([4]; stronger effect = lower value): 0.881 (inactive)
- fold change [4, 9]: 1.72
- cell count [4, 10]: 8500
- cell count [4, 11]: 9660
- z-score [5]: 0.515 (inactive)

SMILES: COc1ccc2[nH]c3c(c2c1)CCN=C3C
- fluorescence slope change [6]: 83.4% (active)
- survival [7]: 10.2 (inactive)
- parasite load remaining [8]: 105% (inactive) and 62.3% (inactive)
- viability [8]: 98.5% and 75.1%
- fold change ([4]; stronger effect = lower value): 0.83 (inactive)
- fold change [4, 9]: 1.33
- cell count [4, 10]: 7960
- cell count [4, 11]: 9590

SMILES: OC[C@H]1O[C@@H](n2cnc3cc(Cl)c(Cl)cc32)C(O)[C@H]1O (stereo not given in full)
- survival [7]: 56.1 (inactive)
- fold change ([4]; stronger effect = lower value): 0.916 (inactive)
- fold change [4, 9]: 0.917
- cell count [4, 10]: 1540
- cell count [4, 11]: 1680

SMILES: C[C@]12CC(=CO)C(=O)CC1CCC1C2CC[C@@]2(C)C1CC[C@]2(C)O (stereo not given in full)
- fold change ([4]; stronger effect = lower value): 0.96 (inactive)
- fold change [4, 9]: 2.87
- cell count [4, 10]: 9400
- cell count [4, 11]: 9790
- z-score [5]: -1.14 (inactive)

SMILES: C[C@]12Cc3cn[nH]c3CC1CCC1C2CC[C@@]2(C)C1CC[C@]2(C)O (stereo not given in full)
- fold change ([4]; stronger effect = lower value): 0.922 (inactive)
- fold change [4, 9]: 1.42
- cell count [4, 10]: 8110
- cell count [4, 11]: 8800
- z-score [5]: -0.42 (inactive)

SMILES: C=C1C/C(=C/C)C(=O)O[C@@H]2CCN3CC=C(COC(=O)[C@]1(C)O)[C@H]23
- survival [7]: 10.6 (inactive)
- parasite load remaining [8]: 91.1% (inactive) and 73.7% (inactive)
- viability [8]: 125% and 77.7%
- fold change ([4]; stronger effect = lower value): 0.88 (inactive)
- fold change [4, 9]: 1.73
- cell count [4, 10]: 9540
- cell count [4, 11]: 10800

SMILES: CC[C@@H](C)C(=O)O[C@H]1[C@H](O)[C@H]2[C@@H](CN3C[C@@H](C)CC[C@H]3[C@@]2(C)O)C2C[C@]34O[C@@]5(O)[C@@H](OC(=O)[C@](C)(O)CC)CC[C@@]3(C)[C@@H]5[C@@H](OC(C)=O)[C@@H](OC(C)=O)[C@H]4[C@@]21O (stereo not given in full)
- parasite load remaining [8]: 119% (inactive)
- viability [8]: 111%
- fold change [4, 12]: 0.898 (inactive)
- fold change [4, 9]: 1.61
- cell count [4, 10]: 9180
- cell count [4, 11]: 10200

SMILES: CC(=O)O[C@H]1C[C@H](O[C@H]2[C@@H](O)C[C@H](O[C@H]3[C@@H](O)C[C@H](O[C@H]4CC[C@@]5(C)[C@H](CC[C@]6(C)[C@]5(C)C[C@@H](O)[C@]5(C)[C@@H](C7=CC(=O)OC7)CC[C@@]56O)C4)O[C@@H]3C)O[C@@H]2C)O[C@H](C)[C@H]1O[C@@H]1O[C@H](CO)[C@@H](O)[C@H](O)[C@H]1O
- parasite load remaining [8]: 0.31% (inactive)
- viability [8]: 66.6%
- fold change [4, 12]: 0.992 (inactive)
- fold change [4, 9]: 1.14
- cell count [4, 10]: 808
- cell count [4, 11]: 815
